# Bioassay records (PubChem BioAssay)
# AmpC detergent: inhibitors of E. coli AmpC beta-lactamase with detergent. 370,000 tested, 0.041% active. AID 485294. AmpC hydrolysis of nitrocefin, absorbance 480 nm, 0.01% Triton. Potency, µM (highest dose often 114 µM), inactives show top-dose activity change, negative = inhibition, most hits filed as inhibitors. P00811;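 note: 0% = no-compound wells and -100% = no-enzyme wells; nearly all actives have a fitted effect of over 25% in size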
# Target sequence (P00811 whole entry, looked up): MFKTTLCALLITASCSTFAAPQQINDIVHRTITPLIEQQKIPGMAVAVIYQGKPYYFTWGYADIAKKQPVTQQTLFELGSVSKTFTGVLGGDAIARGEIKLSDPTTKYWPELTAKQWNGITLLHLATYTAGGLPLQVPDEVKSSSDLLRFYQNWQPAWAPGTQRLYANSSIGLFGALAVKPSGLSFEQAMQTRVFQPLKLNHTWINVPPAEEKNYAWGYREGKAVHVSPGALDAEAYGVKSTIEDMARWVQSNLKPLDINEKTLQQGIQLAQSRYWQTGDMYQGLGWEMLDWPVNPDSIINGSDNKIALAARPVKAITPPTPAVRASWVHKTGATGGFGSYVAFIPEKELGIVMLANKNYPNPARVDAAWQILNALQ
#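 20 mM phosphate pH 7.0 + 0.01% (detergent screen) or 0.0001% Triton X-100; 5.3 nM AmpC reagent; cpd preinc 15 min RT; nitrocefin (800 uM stock) to start; A480 q20 s × 4 min; Activity was normalised to no-enzyme and no-compound control wells.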
# SARS PLP yeast: blocks SARS-CoV papain-like protease in a yeast assay; S. cerevisiae expressing SARS-CoV PLpro, growth rescue; 330,000 tested, 0.19% active; AID 485353; Potency, µM (titrated, usually from 32.9 µM), without a hit: at the top dose activity, positive = growth rescue, usual class: activators; calls by dose curve; note: 0% is about no effect; nearly all actives have a fitted effect of over 55% in size
# Vaccinia mCherry: inhibitors of vaccinia virus infection (mCherry reporter signal); Vaccinia virus mCherry reporter infection, fluorescence; Potency, µM (top dose mostly 36.5 µM), inactives show at the top dose activity change, negative = inhibition, most hits filed as inhibitors; 310,000 tested, 0.63% active; calls by dose curve; tested in A549 cells; note: % is set by controls: 0 for no effect and ±100 for the full control effect; nearly all actives have a fitted effect of over 35% in size
# AmpC inh no detg: AmpC beta-lactamase inhibition without detergent; Potency, µM (series often up to 57.1 µM), inactives show at the highest dose activity change, negative = inhibition, most hits filed as inhibitors; 330,000 tested, 0.52% active; AmpC nitrocefin hydrolysis, absorbance 480 nm, 0.0001% Triton; P00811;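 note: plate controls were no compound for no effect and no enzyme for full effect; nearly all actives have a fitted effect of over 20% in size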
#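 20 mM phosphate pH 7.0 + 0.01% (detergent screen) or 0.0001% Triton X-100; 5.3 nM AmpC reagent; cpd preinc 15 min RT; nitrocefin (800 uM stock) to start; A480 q20 s × 4 min; Activity was normalised to no-enzyme and no-compound control wells.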
# AMA1-RON2 inh: AMA1-RON2 (P. falciparum) interaction inhibition; Potency, µM (top dose mostly 58.2 µM), for the others: at the highest dose activity change, negative = inhibition, hits mostly inhibitors; AlphaScreen AMA1-biotinylated RON2 peptide binding; 360,000 tested, 0.2% active;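 note: 0% = vehicle wells and -100% = peptide control; nearly all actives have a fitted effect of over 45% in size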
#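 AMA1 (3D7) with his tag at 25 nM final met compounds first, then biotinylated RON2 peptide at 25 nM; detection used donor plus acceptor beads, 10 µg/mL apiece, read by AlphaScreen after 30 min at room temperature.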
# VACV Venus inh: vaccinia inhibition (Venus reporter). Potency, µM (highest dose often 36.5 µM), for inactives: at the highest dose activity change, negative = inhibition, most hits filed as inhibitors. Vaccinia virus Venus reporter expression, fluorescence. 330,000 tested, 0.46% active; calls by dose curve; tested in A549 cells; note: % is set by controls: 0 for no effect and ±100 for the full control effect; nearly all actives have a fitted effect of over 30% in size
# * hit, by the source's call; i = inactive; ? = inconclusive; / = no result given; [ ] = another dose, or the depositor's remark. The list is not random: actives were taken first. Their share in the collection is about 1.4%. Unless noted, calls come from the whole dose curve; as a rule, active = well fitted curve in the direction sought with a large enough effect; inconclusive = small, poorly fitted or top-dose-only effect, or another doubt; inactive = no such curve, though single readings can be large; an effect the other way counts as inactive or inconclusive. Potency is the fitted concentration of half-maximal effect.
SMILES,AmpC detergent,SARS PLP yeast,Vaccinia mCherry,AmpC inh no detg,AMA1-RON2 inh,VACV Venus inh
NC(=S)N/N=C/c1cc([N+](=O)[O-])ccc1Cl,-5%,4%,?,-33%,98%,2.2µM*
CCc1ccc(-c2cc(C)no2)cc1S(=O)(=O)NCc1ccc(OC)cc1,3%,/,-26%,/,/,-24%
CN(C)CCCN1c2ccc(O)cc2Sc2ccc(Cl)cc21,/,/,-15%,/,20µM*,?
COc1ccc(-c2nc(C#N)c(NCCCN3CCOCC3)o2)cc1,5%,?,-22%,28µM*,26%,-16%
Cc1ccc(OCCn2c(C3CC(=O)N(Cc4ccccc4)C3)nc3ccccc32)cc1 (stereo not drawn),?,-12%,i,45µM*,-11%,-6%
COc1cccc(CNc2cnc3ccccc3c2)c1O,2%,-2%,-23%,-9%,1%,-26%
CCCc1cc(-c2nc(N)ncc2-c2csc(C)n2)c(O)cc1OC,1%,-2%,/,55%,-3%,/
CCC(=O)NC(c1cccs1)c1cc(Br)c2cccnc2c1O (stereo not drawn),9%,0%,/,-29%,/,/
CCc1ccc(C(=O)Nc2cccc(-c3nc4cc(C(C)C)ccc4o3)c2)cc1,3%,/,-3%,/,/,1%
CCC(=O)Nc1nc(-c2ccc3c(c2)OCCO3)cs1,?,-17%,-2%,40µM*,0%,-30%
Cc1oc(-c2ccccc2NC(=O)c2ccccc2)nc1CNC(=O)c1cccc(-n2cccn2)c1,/,/,-6%,/,/,14%
CNC(=O)c1cc(Oc2ccc(NC(=O)Nc3ccc(Cl)c(C(F)(F)F)c3)cc2)ccn1,11%,0%,?,-22%,1%,10µM*
COc1cc(CCNC2=CC(=O)c3ncccc3C2=O)ccc1O,/,/,10µM*,/,-1%,10µM*
COc1cc2c(cc1OC)C(COc1ccc3c(C)cc(=O)oc3c1)N(C(=O)c1cccc(C)c1)CC2 (stereo not drawn),-6%,/,?,/,/,?
Cc1ccc(N(CC(=O)Nc2ccc(Br)cc2)S(=O)(=O)c2cccs2)cc1,3%,/,-4%,/,/,9%
C=CCn1c(O)c(C(C)=NCc2cccnc2)c(=O)[nH]c1=O,-16%,6%,/,-24%,2%,/
NC(=O)C1(N2CCCCC2)CCN(Cc2nc3ccccc3c(=O)[nH]2)CC1,4%,1%,i,0.32µM*,17%,4%
O=C(OC(C(=O)NC1CCCC1)c1cccnc1)C1=Cc2ccccc2OC1 (stereo not drawn),-1%,-3%,/,-6%,-3%,/
C=CCN(CC=C)C(=S)NC(=O)/C=C/c1ccc(C)cc1,6%,?,-14%,-9%,63%,1%
CCCCOC(=O)c1ccc(NC(=O)CSc2nc3c(c(=O)[nH]2)CCCC3)cc1,-9%,/,7%,/,/,7%
COc1ccc2ccccc2c1/C=N/NC(=O)c1cccc(Br)c1,?,-24%,-26%,-35%,20%,-6%
CCCCCCNC(=O)O[C@H]1Cn2c(=O)ccc(=O)n2[C@@H]2CN(S(=O)(=O)c3ccc(C)cc3)C[C@]12O,/,/,?,/,15%,10µM*
CCOC(=O)c1[nH]c(C)c(CCC(=O)Nc2cc(Cl)ccc2C)c1C,-5%,/,-4%,/,/,-6%
C[C@]12CC(=CO)C(=O)C[C@@H]1CC[C@@H]1[C@@H]2CC[C@@]2(C)[C@H]1CC[C@]2(C)O,50µM*,-5%,/,-26%,/,/
COc1ccc(NC(=O)CCc2nnc3n(CC(C)C)c(=O)c4ccccc4n23)cc1,22%,/,-17%,/,/,-9%
Clc1ccc(CNc2ccc(N3CCN(Cc4ccccc4)CC3)cc2)cc1,-1%,-1%,-1%,25%,7.9µM*,-16%
COc1ccc(C(CCN2CCN(c3ccccc3)CC2)c2c(OC)cc(OC)c3c(-c4ccccc4)cc(=O)oc23)cc1 (stereo not drawn),-6%,1%,-10%,24%,?,-14%
